In PubChem BioAssay (NCI):
“And” between values parts separate entries of the source, which are not always exact repeats. Equal entries are not always repeated. The panel holds about 79,000 compounds, 15% with a hit somewhere; the sample as a whole holds those more often. Where a structure was tested more than once in an assay, its records may differ in their call. The source made the active and inactive calls. Rule as the data show it: active = growth inhibition above about 70%; inactive = the rest.

How the values were obtained:
[1] = NCI Yeast Anticancer Drug Screen. Data for the rad50 strain (AID 155);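 also: 0% = growth of vehicle-only cultures of the same strain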; details: S. cerevisiae rad50 strain growth inhibition, stronger effect = higher value
How it was run: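 Relative growth inhibition (compound vs vehicle) was measured in yeast with a defined repair-gene alteration.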

[2] = NCI Yeast Anticancer Drug Screen. Data for the mec2-1 strain (AID 157); details: S. cerevisiae mec2-1 strain, stronger effect = higher value
How it was run: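 Cells of the genetically defined mec2-1 yeast strain are incubated with test compound. Inhibition of growth is calculated against vehicle-treated controls.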

[3] = NCI Yeast Anticancer Drug Screen. Data for the sgs1 mgt1 strain (AID 161);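 also: 0% = growth of cultures given vehicle only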; details: S. cerevisiae sgs1 mgt1 strain, stronger effect = higher value
How it was run: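 Inhibition of yeast growth, normalised to vehicle-treated controls, is reported for a strain bearing genetic alterations in DNA damage repair.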

[4] = NCI Yeast Anticancer Drug Screen. Data for the cln2 rad14 strain (AID 165);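 also: 0% = growth equal to vehicle treated cultures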; details: S. cerevisiae cln2 rad14 strain, stronger effect = higher value
How it was run: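 The screen exposed genetically defined yeast (cln2 rad14) to test compounds and scored growth inhibition relative to vehicle-treated controls.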

[5] = NCI Yeast Anticancer Drug Screen. Data for the bub3 strain (AID 167); details: S. cerevisiae bub3 mutant strain, stronger effect = higher value
How it was run: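 Screening used yeast with an engineered genetic alteration affecting cell cycle control. Compound-exposed cultures were compared with vehicle cultures, and reduced growth was taken as inhibition.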

[6] = NCI Yeast Anticancer Drug Screen. Data for the mlh1 rad18 strain (AID 175); details: S. cerevisiae mlh1 rad18 strain growth inhibition, stronger effect = higher value
How it was run: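 Compound-treated yeast growth, normalised to vehicle controls. Strain bears defined DNA repair mutations.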

[7] = at 5.0 µM (retest, dose inferred, filed as 0.5)
[8] = at 50.0 µM (retest, dose inferred, filed as 5.0)

Measured: growth inhibition

COC1CC2C(C[CH]1[Hg][Cl])C2(Cl)Cl (centres undefined)
active: [1]; [7] 99% | [1]; [8] 99% | [1]; at 50.0 µM 99.5% | [2]; [7] 100% | [2]; [8] 100% | [2]; at 50.0 µM 99.6% | [3]; [7] 100% | [3]; [8] 99% | [3]; at 50.0 µM 99.5% | [4]; [7] 99% | [4]; [8] 99% | [4]; at 50.0 µM 99.2% | [5]; [7] 99% | [5]; [8] 99% | [5]; at 50.0 µM 98% | [6]; [7] 99% | [6]; [8] 99% | [6]; at 50.0 µM 99.5%

NC(Cc1c[nH]c2ccccc12)P(=O)(O)O (centres undefined)
inactive: [1]; [7] -1% | [1]; [8] 37% | [1]; at 50.0 µM 38.1% | [2]; [7] 0% | [2]; at 50.0 µM 13.4% | [3]; [7] 3% | [3]; [8] 29% | [3]; at 50.0 µM -7.75% | [4]; [7] 1% | [4]; at 50.0 µM 22.9% | [5]; [7] -9% | [5]; at 50.0 µM -0.8% | [6]; [7] -9% | [6]; [8] 47% | [6]; at 50.0 µM 26%
active: [2]; [8] 87% | [4]; [8] 96% | [5]; [8] 98%

CSc1ccc(NC(=O)C2c3[nH]c4ccccc4c3C3CCC(C(C)(C)C)CC3C2C(=O)O)cc1 (centres undefined)
active: [5]; at 50.0 µM 77.1%
inactive: [1]; [7] 0% | [1]; [8] -4% | [1]; at 50.0 µM 16.8% | [2]; [7] -16% | [2]; [8] 10% | [2]; at 50.0 µM 1.95% | [3]; [7] -4% | [3]; [8] 1% | [3]; at 50.0 µM 30.8% | [4]; [7] -19% | [4]; [8] 8% | [4]; at 50.0 µM 56.4% | [5]; [7] -8% | [5]; [8] 5% | [6]; [7] 11% | [6]; [8] 26% | [6]; at 50.0 µM 46%

CCC1(C2=CCCCC2)C(=O)NC(=S)NC1=O
active: [2]; [8] 76% | [3]; [8] 77% | [6]; [8] 79%
inactive: [1]; [7] -101% | [1]; [8] 62% | [1]; at 50.0 µM 8.05% and 60.1% | [2]; [7] -11% | [2]; at 50.0 µM -3.9% and 5.6% | [3]; [7] 22% | [3]; at 50.0 µM 0.6% and 51.5% | [4]; [7] -14% | [4]; [8] 62% | [4]; at 50.0 µM -32.4% and -0.6% | [5]; [7] 4% | [5]; [8] 62% | [5]; at 50.0 µM 6.05% and 34.2% | [6]; [7] 0%
25.5% (inactive) and 85% (active): [6]; at 50.0 µM

CC(=O)OC1C2(CC3N4C(=O)C5(CO)SSC4(CC31O)C(=O)N5C)OC(C)C(C)(C)C2=O (centres undefined)
inactive: [1]; [7] 67% | [3]; [7] 68% | [4]; [7] 64%
active: [1]; [8] 99% | [1]; at 50.0 µM 90.2% | [2]; [7] 80% | [2]; [8] 100% | [2]; at 50.0 µM 93.2% | [3]; [8] 97% | [3]; at 50.0 µM 92.8% | [4]; [8] 99% | [4]; at 50.0 µM 88.6% | [5]; [7] 71% | [5]; [8] 99% | [5]; at 50.0 µM 91.5% | [6]; [7] 83% | [6]; [8] 99% | [6]; at 50.0 µM 91.2%

[I][Hg][I].c1ccc(N=P(c2ccccc2)(c2ccccc2)c2ccccc2)cc1
active: [1]; [7] 99% | [1]; [8] 99% | [1]; at 50.0 µM 99.3% | [2]; [7] 100% | [2]; [8] 100% | [2]; at 50.0 µM 99.6% | [3]; [7] 100% | [3]; [8] 99% | [3]; at 50.0 µM 99.6% | [4]; [7] 99% | [4]; [8] 99% | [4]; at 50.0 µM 98.7% | [5]; [7] 99% | [5]; [8] 99% | [5]; at 50.0 µM 99.3% | [6]; [7] 99% | [6]; [8] 99% | [6]; at 50.0 µM 99.3%

CCOc1c(Br)cc(/C=C/[N+](=O)[O-])cc1OC
active: [1]; [8] 98% | [2]; [8] 98% | [2]; at 50.0 µM 75.5% | [3]; [8] 98% | [3]; at 50.0 µM 84% | [4]; [8] 92% | [4]; at 50.0 µM 77% | [5]; [8] 99% | [5]; at 50.0 µM 79% | [6]; [8] 98% | [6]; at 50.0 µM 90.5%
inactive: [1]; [7] 44% | [1]; at 50.0 µM 69.8% | [2]; [7] 61% | [3]; [7] 32% | [4]; [7] 45% | [5]; [7] 61% | [6]; [7] 58%

OC(c1cc2c(c3ccccc13)CCCC2)C1CCCCN1 (centres undefined)
inactive: [1]; [7] -4% | [1]; [8] 17% | [1]; at 50.0 µM 64.5% | [2]; [7] -1% | [2]; [8] 12% | [2]; at 50.0 µM 42.4% | [3]; [7] 3% | [3]; [8] 47% | [3]; at 50.0 µM 68% | [4]; [7] 1% | [4]; [8] 21% | [5]; [7] 0% | [5]; [8] 18% | [5]; at 50.0 µM 59% | [6]; [7] 0% | [6]; [8] 41%
active: [4]; at 50.0 µM 79.7% | [6]; at 50.0 µM 95.5%
